# Where “and” joins values, the source holds several entries; their conditions need not be identical. Equal entries are not always repeated. Records with an inconclusive call do not appear. Entries that show only a call come without a potency. Calls of active or inactive are those of the source. Unless noted, calls come from the whole dose curve; as a rule, active = well fitted curve in the direction sought with a large enough effect; inconclusive = small, poorly fitted or top-dose-only effect, or another doubt; inactive = no such curve, though single readings can be large; an effect the other way counts as inactive or inconclusive.
# Columns and labels:
# [1] = target: Beta-2 adrenergic receptor (Homo sapiens) (UniProt P07550); assay: qHTS validation assay of beta-arrestin-biased ligands of beta2-adrenergic receptor (AID 485366)
# Method in brief: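 Compound series up to 46 microM applied to beta2-AR/beta-arrestin Tango cells, 18 hr, 37 degrees C, 5% CO2. Read-out: tTA-driven luciferase luminescence, converted to %Activity; concentration-response curves assigned curve classes.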
# [2] = Quantitative high throughput screen for delayed death inhibitors of the malarial parasite plastid, 96 hour incubation (AID 488745); note: nearly all actives have a fitted effect of over 70% in size; note: potency is the fitted concentration of half-maximal effect
# Method in brief: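 Two-generation (96 h) exposure of luciferase-reporter P. falciparum in erythrocytes, 2% hematocrit, 0.1% parasitemia final, 37 C, 5% CO2, RPMI 1640 with 0.5% Albumax. Growth inhibition scored by reduced luminescence.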
# [3] = Quantitative high throughput screen for delayed death inhibitors of the malarial parasite plastid, 48 hour incubation (AID 488752); note: nearly all actives have a fitted effect of over 65% in size; note: potency is the fitted concentration of half-maximal effect
# Method in brief: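 Cultures: infected erythrocytes at final 2% hematocrit and 0.1% parasitemia in Albumax-supplemented RPMI. Parasites express integrated firefly luciferase. Incubation with compound lasts 48 h before luminescent detection of remaining reporter activity.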
# [4] = target: Thioredoxin reductase 1, cytoplasmic (Rattus norvegicus) (UniProt O89049); assay: qHTS Assay for Substrates of Mammalian Selenoprotein Thioredoxin Reductase 1 (TrxR1) (AID 488772);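 note: series mostly up to about 57 µM; a drop in NADPH fluorescence below the no-compound background marks a TrxR1 substrate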
# Method in brief: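 In this dual-purpose format, potential substrates are identified from the first fluorescence read after selenite addition, not from the 8-minute delta. Rat enzyme is preincubated with NADPH and then with compound at ~22 deg C.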
# [5] = target: Thioredoxin reductase 1, cytoplasmic (Rattus norvegicus) (UniProt O89049); assay: qHTS Assay for Inhibitors of Mammalian Selenoprotein Thioredoxin Reductase 1 (TrxR1) (AID 488773); settings: Potency: inhibition;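 note: drop in NADPH fluorescence over an 8 min run after selenite addition; series mostly up to about 57 µM; nearly all actives have a fitted effect of over 40% in size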
# Method in brief: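 Inhibition is scored from the loss of NADPH fluorescence between first and last reads of an 8-min kinetic run. Selenite (400 uM) was the substrate, added after 15 min compound preincubation at room temperature.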
# [6] = target: M-phase phosphoprotein 8 (Homo sapiens) (UniProt Q99549); assay: qHTS Validation Assay for Inhibitors for MPP8 Chromodomain Interactions with Methylated Histone Tails (AID 488949);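 note: AlphaScreen signal from MPP8 chromodomain bound to biotinylated H3K9me3 peptide; top concentration of the series differs between compounds; nearly all actives have a fitted effect of over 55% in size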
# Method in brief: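 AlphaScreen read-out: streptavidin donor and nickel chelate acceptor beads (final 10 ug/mL), 30 min in the dark at RT. Complex of 50 nM MPP8 and 50 nM b-H3(1-18)K9me3 peptide had been exposed to compounds for 30 min beforehand.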
# [7] = target: Chromobox protein homolog 1 (Homo sapiens) (UniProt P83916); assay: qHTS Validation Assay for Inhibitors of HP1-beta Chromodomain Interactions with Methylated Histone Tails (AID 488953);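 note: loss of AlphaScreen luminescence from HP1-beta binding biotinylated H3K9me3 peptide; series mostly up to about 110 µM; nearly all actives have a fitted effect of over 50% in size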
# Method in brief: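 Compounds pinned into a preassembled complex of HP1-beta and trimethyl-K9 histone H3(1-18) biotin peptide (50 nM each; PBS pH 7.4, 0.01% Tween-20). After 30 min, bead-based AlphaScreen detection followed.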
# [8] = target: Methanococcus maripaludis chaperonin (MmCpn) (UniProt Q6LX38); assay: High-Throughput Screening for Modulators of Cytosolic Chaperonin Activity: MmCpn Primary Screen (AID 488978);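 note: 50 nM MmCpn enzyme hydrolysing 30 µM ATP at 37 °C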
# Method in brief: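 ADP formation read by HTRF Transcreener, 665/590 nm emission after 320 nm excitation. Enzyme: archaeal chaperonin at 50 nM final; substrate ATP 30 uM final; 10 min, 37C, after 5 min compound preincubation at RT.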
# [9] = target: Transient receptor potential cation channel subfamily V member 1 (Homo sapiens) (UniProt Q8NER1); assay: HTS Assay for Compounds that Act as Enhancers of the Vanilloid Receptor 1 (AID 488979)
# Method in brief: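 Calcium influx kinetics via Fluo-8 (480/520 nm) in TRPV1-expressing cells, 2000/well cultured overnight at 35.5C. Compound-alone read 3 min (agonist phase), followed by EC20 capsaicin challenge for 2 min (enhancer phase).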
# [10] = target: Thyrotropin receptor (Homo sapiens) (UniProt P16473); assay: qHTS Assay for Antagonists of the Thyroid Stimulating Hormone Receptor (AID 488980); note: series mostly up to about 58 µM
# Method in brief: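 TSHR-HEK293 cells; 70 uM RO 20-1724 PDE inhibitor; compound + EC80 TSH (4 nM final); anti-cAMP cryptate antibody/cAMP-d2 in lysis buffer, 30 min RT; HTRF 665/620 nm read.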
# [11] = target: D(1A) dopamine receptor (Homo sapiens) (UniProt P21728); assay: HTS Assay for Allosteric Agonists of the Human D1 Dopamine Receptor: Primary Screen for Agonists (AID 488981)
# Method in brief: (§1)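 Calcium flux in an inducible, force-coupled HEK293 Trex D1 line (overnight at 30 C): agonist mode is the 180 s kinetic read after compound; potentiator mode is the following 180 s read after dopamine at EC20.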
# [12] = target: D(1A) dopamine receptor (Homo sapiens) (UniProt P21728); assay: HTS Assay for Allosteric Agonists of the Human D1 Dopamine Receptor: Primary Screen for Potentiators (AID 488982)
# Method in brief: as §1
# [13] = target: D(1A) dopamine receptor (Homo sapiens) (UniProt P21728); assay: HTS Assay for Allosteric Agonists of the Human D1 Dopamine Receptor: Primary Screen for Antagonists (AID 488983);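 note: calcium flux response to an EC80 dopamine challenge measured with no-wash dye; nearly all actives have a fitted effect of over 65% in size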
# Method in brief: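 In this primary screen, compounds are applied to calcium-dye-loaded HEK293 T-REx cells with force-coupled D1 expression induced overnight at 30 C. An EC80 of dopamine follows the 180 s compound phase, and calcium is monitored for a further 180 s.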
# [14] = target: ATP-dependent 6-phosphofructokinase (Trypanosoma brucei brucei) (UniProt O15648); assay: qHTS Assay to Find Inhibitors of T. brucei phosphofructokinase: hit validation (AID 492961);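 note: luminescence reports ADP formed as PFK phosphorylates fructose-6-phosphate with ATP; series mostly up to about 51 µM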
# Method in brief: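 ADP-Glo luminescence read-out of ADP formed by 1.25 nM PFK from 0.1 mM ATP and 0.5 mM F6P (TEA pH 8.0, 45 min, RT). Compounds titrated; activity normalized to no-enzyme and full-enzyme controls.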
# [15] = Validation screen for small molecules that induce genotoxicity in human embryonic kidney (HEK293T) cells expressing luciferase-tagged ELG1 (AID 493106)
# Method in brief: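 In this validation screen, increased ELG1-luciferase signal flags compounds causing genetic stress. HEK293T reporter cells are treated 16 hr (37 °C, 5% CO2), developed with ONE-Glo for 30 min at room temperature, and imaged on a CCD-based reader.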
# [16] = target: ATPase family AAA domain-containing protein 5 (Homo sapiens) (UniProt Q96QE3); assay: Validation screen for small molecules that inhibit ELG1-dependent DNA repair in human embryonic kidney (HEK293T) cells expressing luciferase-tagged ELG1 (AID 493107); note: nearly all actives have a fitted effect of over 70% in size; note: potency is the fitted concentration of half-maximal effect
# Method in brief: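 Compounds reducing 5-fluorouridine-driven ELG1-luciferase signal in HEK293T cells were scored; exposure lasted 16 hr at 37 °C with luminescence detected via ONE-Glo.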
# [17] = target: Thyrotropin-releasing hormone receptor (Homo sapiens) (UniProt P34981); assay: qHTS for Small Molecule Agonists and Allosteric Enhancers of Human TRH Receptor: Validation Screen for Agonists (AID 493127;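 active = calcium activation more than 3 SD above the typical response in the agonist read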;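 note: intracellular calcium rise by fluo-8 fluorescence before TRH EC20 addition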); settings: TRH receptor agonist cell assay; at 2 µM; stronger effect = higher value
# Method in brief: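 Kinetic fluorescence assay of agonist-induced calcium release: overnight-plated TRHR cells, room-temperature fluo-8 loading, baseline then compound addition with per-second reads.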
# [18] = Nrf2 qHTS screen for inhibitors: Validation (AID 493153; active = well fitted inhibition curve with a large enough effect in the main read-out, with a control signal flat, not every such curve was filed as active); settings: viability change: measured here: cytotoxicity max response
# Method in brief: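 In this counterscreened reporter format, each well gives two signals: CellTiter-Fluor fluorescence for cytotoxicity and ARE-luciferase luminescence for Nrf2 function. A549 ARE_Fluc cells in 5% FBS OPTI-MEM were exposed to compound titrations for 18-24 h.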
# [19] = target: Flap endonuclease 1 (Homo sapiens) (UniProt P39748); assay: qHTS Validation Assay for the Inhibitors of Human Flap endonuclease 1 (FEN1) (AID 488816)
# Method in brief: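 qHTS format: compounds and 10 nM FEN1 incubated 15 min at room temperature before adding 50 nM substrate. Cleavage followed by reads at 0 and 15 min; normalized data fitted to a four-parameter Hill curve.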
# Chain of Methanococcus maripaludis chaperonin (MmCpn) (Q6LX38 1-543): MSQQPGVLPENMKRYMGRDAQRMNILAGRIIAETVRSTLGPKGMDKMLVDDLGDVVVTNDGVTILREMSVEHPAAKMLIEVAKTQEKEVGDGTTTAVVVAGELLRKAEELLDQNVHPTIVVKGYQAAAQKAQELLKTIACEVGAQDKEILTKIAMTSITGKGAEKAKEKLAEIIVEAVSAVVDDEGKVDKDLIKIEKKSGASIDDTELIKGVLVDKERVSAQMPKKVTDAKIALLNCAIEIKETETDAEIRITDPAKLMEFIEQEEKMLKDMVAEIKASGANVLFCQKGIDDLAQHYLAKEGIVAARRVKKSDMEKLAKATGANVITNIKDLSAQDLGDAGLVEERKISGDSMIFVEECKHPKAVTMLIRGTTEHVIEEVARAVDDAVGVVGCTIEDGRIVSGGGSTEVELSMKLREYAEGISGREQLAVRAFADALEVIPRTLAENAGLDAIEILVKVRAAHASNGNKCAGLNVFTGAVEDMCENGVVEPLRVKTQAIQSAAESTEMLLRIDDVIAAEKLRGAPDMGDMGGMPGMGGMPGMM
# Chain of Thioredoxin reductase 1, cytoplasmic (Rattus norvegicus) (O89049 whole entry, looked up): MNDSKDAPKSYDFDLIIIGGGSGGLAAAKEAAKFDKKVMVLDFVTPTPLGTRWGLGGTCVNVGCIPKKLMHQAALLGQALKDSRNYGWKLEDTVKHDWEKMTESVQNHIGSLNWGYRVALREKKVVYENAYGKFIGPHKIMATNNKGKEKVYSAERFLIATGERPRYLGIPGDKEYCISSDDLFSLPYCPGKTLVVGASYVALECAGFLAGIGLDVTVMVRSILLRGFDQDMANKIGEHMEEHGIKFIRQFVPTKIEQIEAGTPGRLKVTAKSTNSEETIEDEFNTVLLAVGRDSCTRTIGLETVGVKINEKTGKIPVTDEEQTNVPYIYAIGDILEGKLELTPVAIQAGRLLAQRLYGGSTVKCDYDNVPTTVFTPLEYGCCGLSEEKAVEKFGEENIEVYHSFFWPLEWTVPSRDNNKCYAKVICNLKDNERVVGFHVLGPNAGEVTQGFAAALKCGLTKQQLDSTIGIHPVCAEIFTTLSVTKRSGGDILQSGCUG
# Chain of Transient receptor potential cation channel subfamily V member 1 (Homo sapiens) (Q8NER1 whole entry, looked up): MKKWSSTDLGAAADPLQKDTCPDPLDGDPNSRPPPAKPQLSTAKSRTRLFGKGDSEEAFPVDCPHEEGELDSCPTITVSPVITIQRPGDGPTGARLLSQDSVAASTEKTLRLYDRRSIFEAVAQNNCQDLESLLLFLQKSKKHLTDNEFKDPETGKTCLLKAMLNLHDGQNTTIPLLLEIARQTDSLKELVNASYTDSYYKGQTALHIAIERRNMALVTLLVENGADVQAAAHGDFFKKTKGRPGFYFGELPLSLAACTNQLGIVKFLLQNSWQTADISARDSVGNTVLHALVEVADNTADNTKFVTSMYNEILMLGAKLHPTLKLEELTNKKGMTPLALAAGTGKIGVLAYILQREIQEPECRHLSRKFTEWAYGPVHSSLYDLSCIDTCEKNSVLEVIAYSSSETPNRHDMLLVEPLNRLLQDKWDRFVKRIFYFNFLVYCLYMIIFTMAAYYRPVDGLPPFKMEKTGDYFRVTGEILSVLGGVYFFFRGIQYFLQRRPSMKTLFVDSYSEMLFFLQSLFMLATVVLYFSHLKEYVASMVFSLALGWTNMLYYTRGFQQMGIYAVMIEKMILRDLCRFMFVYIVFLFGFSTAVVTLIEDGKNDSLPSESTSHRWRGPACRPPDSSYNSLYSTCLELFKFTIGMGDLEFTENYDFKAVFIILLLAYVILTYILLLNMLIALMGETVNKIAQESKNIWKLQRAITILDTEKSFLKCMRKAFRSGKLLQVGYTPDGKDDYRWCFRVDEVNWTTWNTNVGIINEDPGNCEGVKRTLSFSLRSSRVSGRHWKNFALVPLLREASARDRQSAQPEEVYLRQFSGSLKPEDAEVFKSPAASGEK
# Chain of D(1A) dopamine receptor (Homo sapiens) (P21728 whole entry, looked up): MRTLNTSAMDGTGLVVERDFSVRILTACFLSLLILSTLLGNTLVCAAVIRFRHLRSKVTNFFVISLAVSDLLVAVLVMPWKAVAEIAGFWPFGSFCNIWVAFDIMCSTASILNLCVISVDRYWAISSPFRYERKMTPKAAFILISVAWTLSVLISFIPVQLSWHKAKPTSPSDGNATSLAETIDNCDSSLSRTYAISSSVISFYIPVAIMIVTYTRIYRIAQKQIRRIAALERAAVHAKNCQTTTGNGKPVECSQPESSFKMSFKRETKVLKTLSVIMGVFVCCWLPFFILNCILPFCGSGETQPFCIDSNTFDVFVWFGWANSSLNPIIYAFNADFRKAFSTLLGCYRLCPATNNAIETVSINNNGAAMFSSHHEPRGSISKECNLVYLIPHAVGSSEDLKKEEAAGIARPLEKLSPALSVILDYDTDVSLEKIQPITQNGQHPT
# Chain of Thyrotropin receptor (Homo sapiens) (P16473 whole entry, looked up): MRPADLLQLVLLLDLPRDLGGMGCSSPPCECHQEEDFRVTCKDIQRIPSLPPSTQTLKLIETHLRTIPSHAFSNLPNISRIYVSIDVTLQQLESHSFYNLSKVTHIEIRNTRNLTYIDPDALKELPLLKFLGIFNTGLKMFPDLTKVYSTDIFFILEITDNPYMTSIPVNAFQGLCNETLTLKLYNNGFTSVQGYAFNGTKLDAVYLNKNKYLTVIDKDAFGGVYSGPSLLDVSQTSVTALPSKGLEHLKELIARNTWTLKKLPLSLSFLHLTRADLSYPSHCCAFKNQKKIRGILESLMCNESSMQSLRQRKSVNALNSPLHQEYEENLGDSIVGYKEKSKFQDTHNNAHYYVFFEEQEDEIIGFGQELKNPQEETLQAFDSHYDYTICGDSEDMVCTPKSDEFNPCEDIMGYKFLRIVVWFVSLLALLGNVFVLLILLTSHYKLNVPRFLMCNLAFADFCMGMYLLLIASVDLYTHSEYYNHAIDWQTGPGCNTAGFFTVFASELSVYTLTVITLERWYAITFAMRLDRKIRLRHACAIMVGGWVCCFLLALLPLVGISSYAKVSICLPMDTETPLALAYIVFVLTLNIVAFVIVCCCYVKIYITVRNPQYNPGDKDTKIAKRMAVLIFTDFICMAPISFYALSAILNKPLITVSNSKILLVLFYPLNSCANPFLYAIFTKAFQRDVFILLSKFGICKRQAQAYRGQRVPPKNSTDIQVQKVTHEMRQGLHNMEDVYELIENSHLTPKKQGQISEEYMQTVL
# Chain of ATPase family AAA domain-containing protein 5 (Homo sapiens) (Q96QE3 whole entry, looked up, the tested form may be a part): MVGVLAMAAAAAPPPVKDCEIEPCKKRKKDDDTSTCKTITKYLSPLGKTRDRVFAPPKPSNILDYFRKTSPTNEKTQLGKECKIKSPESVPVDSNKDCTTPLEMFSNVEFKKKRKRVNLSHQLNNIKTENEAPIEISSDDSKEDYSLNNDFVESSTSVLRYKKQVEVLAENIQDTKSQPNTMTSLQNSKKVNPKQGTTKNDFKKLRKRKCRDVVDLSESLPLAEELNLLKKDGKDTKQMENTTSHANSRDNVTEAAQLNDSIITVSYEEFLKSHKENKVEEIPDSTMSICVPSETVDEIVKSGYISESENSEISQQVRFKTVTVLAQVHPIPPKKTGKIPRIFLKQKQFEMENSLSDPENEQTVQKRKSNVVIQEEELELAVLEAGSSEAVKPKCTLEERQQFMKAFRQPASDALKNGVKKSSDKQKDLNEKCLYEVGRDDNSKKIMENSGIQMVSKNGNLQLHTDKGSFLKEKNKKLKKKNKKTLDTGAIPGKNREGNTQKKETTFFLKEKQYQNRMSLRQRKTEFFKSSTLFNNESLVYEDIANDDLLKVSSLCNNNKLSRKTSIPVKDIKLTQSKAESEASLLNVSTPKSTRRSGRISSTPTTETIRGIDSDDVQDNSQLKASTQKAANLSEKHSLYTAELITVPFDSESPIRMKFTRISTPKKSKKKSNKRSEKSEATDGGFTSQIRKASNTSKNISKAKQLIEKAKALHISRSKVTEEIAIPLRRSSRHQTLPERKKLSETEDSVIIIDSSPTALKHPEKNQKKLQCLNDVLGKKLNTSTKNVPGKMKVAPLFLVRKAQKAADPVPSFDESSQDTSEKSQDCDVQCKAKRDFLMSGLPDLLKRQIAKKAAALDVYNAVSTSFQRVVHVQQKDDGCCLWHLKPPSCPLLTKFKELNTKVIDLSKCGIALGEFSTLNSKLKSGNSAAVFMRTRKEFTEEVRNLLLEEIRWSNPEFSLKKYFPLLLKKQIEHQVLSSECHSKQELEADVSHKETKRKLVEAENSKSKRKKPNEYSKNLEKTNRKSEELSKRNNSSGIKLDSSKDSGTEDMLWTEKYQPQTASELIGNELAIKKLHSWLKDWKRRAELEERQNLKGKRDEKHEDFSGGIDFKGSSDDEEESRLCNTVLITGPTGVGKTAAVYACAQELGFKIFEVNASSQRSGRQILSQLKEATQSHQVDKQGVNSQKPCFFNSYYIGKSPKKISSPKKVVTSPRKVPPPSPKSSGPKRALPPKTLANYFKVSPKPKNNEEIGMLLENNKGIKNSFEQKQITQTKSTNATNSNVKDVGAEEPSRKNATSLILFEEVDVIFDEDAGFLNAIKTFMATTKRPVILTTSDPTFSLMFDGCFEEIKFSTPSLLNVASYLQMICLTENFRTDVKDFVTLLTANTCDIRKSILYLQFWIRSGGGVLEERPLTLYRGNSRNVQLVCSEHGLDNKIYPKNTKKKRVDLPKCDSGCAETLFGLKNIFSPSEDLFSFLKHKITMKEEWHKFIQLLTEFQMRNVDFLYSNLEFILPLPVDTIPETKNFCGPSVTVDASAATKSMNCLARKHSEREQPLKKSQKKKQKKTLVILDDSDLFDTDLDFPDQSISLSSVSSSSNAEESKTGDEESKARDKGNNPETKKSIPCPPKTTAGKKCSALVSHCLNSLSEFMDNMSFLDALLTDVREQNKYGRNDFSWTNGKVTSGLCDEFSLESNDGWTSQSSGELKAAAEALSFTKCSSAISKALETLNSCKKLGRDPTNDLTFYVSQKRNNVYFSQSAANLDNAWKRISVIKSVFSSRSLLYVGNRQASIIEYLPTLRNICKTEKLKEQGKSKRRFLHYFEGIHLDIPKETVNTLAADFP
Compound,outcome [1],Potency [2],Potency [3],outcome [4],Potency [5],Potency [6],Potency [7],outcome [8],outcome [9],outcome [10],Potency [11],outcome [12],Potency [13],Potency [14],outcome [15],Potency [16],activation [17],outcome [18],viability change [18],Potency [19]
NC(=O)CN1CC(O)CC1=O (stereo not drawn),inactive,inactive,inactive,inactive,inactive,inactive,inactive,inactive,inactive,inactive,inactive,inactive,inactive,inactive,inactive,inactive,1.25% (inactive),inactive,1.59%,
CC[C@@]1(O)C(=O)OCc2c1cc1n(c2=O)Cc2cc3ccccc3nc2-1,inactive,1470 nM (active),2330 nM (active),inactive,inactive,inactive,,inactive,inactive,inactive,inactive,inactive,inactive,,inactive,461 nM (active),-0.188% (inactive),,,inactive
C[C@@H](N)Cc1cnc[nH]1,inactive,inactive,inactive,inactive,inactive,inactive,inactive,inactive,inactive,inactive,inactive,inactive,inactive,,inactive,inactive,1.12% (inactive),,,inactive
O=C(O)[C@@H]1CCN1,inactive,inactive,inactive,inactive,inactive,inactive,inactive,inactive,inactive,inactive,inactive,inactive,inactive,,inactive,inactive,0.75% (inactive),inactive,8.8%,inactive
CCCN1CCO[C@@H]2c3cc(O)ccc3OC[C@H]21,inactive,inactive,inactive,inactive,inactive,inactive,inactive,inactive,inactive,inactive,inactive,inactive,inactive,,inactive,inactive,1.06% (inactive) and 0% (inactive),inactive,-0.639% and -4.02%,inactive
CC(=O)[C@H]1CCC2C3CC[C@H]4C[C@H](O)CC[C@]4(C)C3CC[C@@]21C (stereo partly drawn),inactive,inactive,inactive,inactive,inactive,inactive,inactive,inactive,inactive,inactive,inactive,inactive,inactive,,inactive,inactive,-6% (inactive),inactive,-0.378%,inactive
CC1=NN=C(c2ccc(N)cc2)c2cc3c(cc2C1)OCO3,inactive,inactive,inactive,inactive,inactive,inactive,inactive,inactive,inactive,inactive,inactive,inactive,inactive,,inactive,inactive,0.438% (inactive),inactive,-4.5%,inactive
